Screening data deposited in PubChem BioAssay by National Center for Advancing Translational Sciences (NCATS).
ALDH1A1 inh: qHTS Assay for Inhibitors of Aldehyde Dehydrogenase 1 (ALDH1A1). 220,000 tested, 7.3% active. Potency, µM (top dose mostly 75.3 µM), for the others: top-dose activity, negative = inhibition, hits mostly inhibitors. Purified ALDH1A1, NADH fluorescence, propionaldehyde substrate. Aldehyde dehydrogenase 1A1 (Homo sapiens), P00352. AID 1030, 2008;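 note: potency is the fitted concentration of half-maximal effect; plate controls were no enzyme wells and a reference inhibitor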
IMPase cell inh: qHTS Assay for Identifying the Cell-Membrane Permeable IMPase Inhibitors; Inositol monophosphatase 1 (Rattus norvegicus), P97697; CHO-M1 cells, IP1 accumulation, HTRF TR-FRET ratio; inhibition (IP1 accumulation), % at 46.1 µM; 120,000 tested, under 10 active; AID 901, 2007; active = well fitted curve in the direction sought with a large enough effect in the signal ratio, not every such curve was filed as active; inconclusive = small, poorly fitted or top-dose-only effect, or a change in a side signal; inactive = no such curve, though single readings can be large or run the other way; the % refers to the signal ratio;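 note: cells stimulated with carbachol in lithium chloride buffer; plate controls were DMSO basal wells for no effect and reference inhibitor wells for full effect; higher means more IMPase inhibition seen as more IP1 and lower FRET ratio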
Target sequence (P97697 whole entry, looked up): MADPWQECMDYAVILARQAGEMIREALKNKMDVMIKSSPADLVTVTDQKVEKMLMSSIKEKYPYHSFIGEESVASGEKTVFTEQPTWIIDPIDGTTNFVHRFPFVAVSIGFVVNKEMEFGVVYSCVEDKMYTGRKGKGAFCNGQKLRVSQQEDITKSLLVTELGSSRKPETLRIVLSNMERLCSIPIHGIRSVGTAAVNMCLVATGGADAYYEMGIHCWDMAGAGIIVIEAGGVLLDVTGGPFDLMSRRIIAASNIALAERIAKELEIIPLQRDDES
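Elevated IP1 in lysates lowers TR-FRET signal (665/620 ratio and 620 channel reported). Cells were CHO-M1, given carbachol (50 uM as added) plus 50mM LiCl, pH 7.4, 30 min, 37C; compounds titrated up to 46 uM; AC50 by Hill equation.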
HPGD block: qHTS Assay for Inhibitors of HPGD (15-Hydroxyprostaglandin Dehydrogenase). 15-hydroxyprostaglandin dehydrogenase [NAD(+)] (Homo sapiens), P15428. purified HPGD, NADH fluorescence kinetic, PGE2 substrate. Potency, µM, for the others: top-dose activity change, negative = inhibition, hits mostly inhibitors. 150,000 tested, 4.3% active. AID 894, 2007; note: potency is the fitted concentration of half-maximal effect
Target sequence (P15428 whole entry, looked up): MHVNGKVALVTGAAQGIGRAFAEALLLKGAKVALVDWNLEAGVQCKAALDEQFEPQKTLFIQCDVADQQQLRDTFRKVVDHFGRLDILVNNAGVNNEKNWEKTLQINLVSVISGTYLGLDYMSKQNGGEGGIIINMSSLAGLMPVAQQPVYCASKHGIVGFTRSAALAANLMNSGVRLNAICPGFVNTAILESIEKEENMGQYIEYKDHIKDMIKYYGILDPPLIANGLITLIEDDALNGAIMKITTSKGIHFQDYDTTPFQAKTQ
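20 nM HPGD preincubated 15 min at room temperature with compound in 50 mM Tris-HCl pH 8, 0.01% Tween 20. Started with 1 mM NAD+ and 30 uM prostaglandin E2; NADH fluorescence (360/450 nm) read 5 times over 30-s intervals, last minus first.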
Starred values were filed as active, the others as inactive; ? = inconclusive; . = not tested or not shown; [ ] = remark or other dose. Rows were chosen to be rich in hits. Some 9% of all compounds tested hit in one or more screens of this group. Unless noted, calls come from the whole dose curve; as a rule, active = well fitted inhibition curve with a large enough effect (not every such curve was filed as active); inconclusive = small, poorly fitted or top-dose-only effect, or another doubt; inactive = no such curve, though single readings can be large or run the other way. Unless noted, % is set by controls: 0 for no effect and ±100 for the full control effect.

SMILES	ALDH1A1 inh	IMPase cell inh	HPGD block
COc1ccc(/C=C/C(=O)O)cc1S(=O)(=O)N1CCCCC1	27%	.	.
CC(C)C(=O)Nc1cccc(NC(=S)NC(=O)c2ccc(Cl)cc2)c1	10µM*	7	-8%
Cc1ccc(C2=NN(S(=O)(=O)c3ccccc3)C(c3ccccc3O)C2)cc1 (centres undefined)	7%	.	.
CCc1ccc(OCC(=O)N/N=C\c2ccco2)c([N+](=O)[O-])c1	-11%	.	-15%
CCCCC(=O)NNC(=S)NCc1ccccc1	0%	.	.
C/C=C/CSc1nc2c(c(=O)[nH]c(=O)n2C)n1CCC	?	3	-4%
Cc1cccc(Sc2c([N+](=O)[O-])ncn2C)c1	0%	5	5µM*
Cc1ccc(Cn2cccc(NC(=O)c3ccco3)c2=O)cc1	-2%	-3[9.22 µM]	-11%
COC(=O)c1cc(NC(=O)CC2SC(=Nc3ccccc3)N(CCc3c[nH]c4ccccc34)C2=O)cc(C(=O)OC)c1 (centres undefined)	4%	-5	.
Cc1noc(C)c1-c1cc(NCc2ccccc2)ncn1	5%	.	-18%
COC(=O)c1ccc(=O)n(CC(=O)c2ccc(Cl)cc2)c1	5%	.	.
O=c1c2oc3ccccc3c2ncn1Cc1ccc(Cl)cc1	0%	.	.
CCN1CCN(C(=O)C(=O)c2c(C)[nH]c3ccccc23)CC1	8%	.	.
Cc1nnc(NCCc2ccccc2)n(N)c1=O	5%	4	-10%
CCOC(=O)c1sc(SC)c2c1CCCC2=O	-8%	.	.
NNC(=O)c1ccc2ccccc2n1	7.9µM*	.	.
Cc1ccc(NC(=O)COC(=O)C2(c3ccc(Cl)cc3)CCCC2)cc1	10µM*	.	-8%
N#Cc1ccsc1NC(=O)CN1CCN(S(=O)(=O)c2ccccc2C(F)(F)F)CC1	0%	-1	-9%
O=C(O)CNC(=O)C(Cc1ccccc1)NC(=O)OCc1ccccc1 (centres undefined)	0%	.	.
Cc1ccccc1NC(=O)c1c(F)c(F)c(F)c(F)c1F	6%	-6	-6%
CCCSC1=C(C#N)C2(CCCCC2)C(C#N)=C(N)N1	2µM*	.	.
O=C(c1ccco1)N1CCC2(CC1)CCN(c1cccc(-c3ccccc3)c1)CC2	28µM*	.	-19%
O=C(NCC1CCCO1)c1ccccc1 (centres undefined)	4%	-8	20µM*
COc1cc2nc(SCC(=O)NCCc3ccccc3)n(Cc3ccco3)c(=O)c2cc1OC	3.5µM*	-1	-10%
C/C=C/OC(=O)NC(c1cccc(C)c1)[C@@]1(C(=O)OCC)CCCC1=O (some centres undefined)	18%[13.5 µM]	.	.
SMILES	ALDH1A1 inh	IMPase cell inh	HPGD block
O=S(=O)(N/N=C/c1ccc(N2CCOCC2)cc1)c1ccccc1	10µM*	.	.
Cc1ccccc1C(=O)NC(=S)NCCc1ccccc1	11µM*	.	-7%
COc1ccc(-c2cc(-c3ccccc3)nc(-c3ccc4c(c3)NC(=O)CO4)c2)cc1	?	1	?
CC(=O)c1ccc(NC(=S)N2CCN(c3cccc(Cl)c3)CC2)cc1	12%	.	.
COCCCNC(=O)C1CCC(CNS(=O)(=O)c2ccc(C)cc2)CC1 (centres undefined)	11µM*	.	.
Cc1ccc(NC(=O)CCSc2nc(-c3ccco3)cc(C(F)(F)F)n2)cc1F	.	-2	.
CCN(CC)S(=O)(=O)c1ccc(NC(=O)CCC2CCCCC2)cc1	?	9	-14%
CC1CCc2c(sc(NC(=O)CCCn3cnc([N+](=O)[O-])n3)c2C(N)=O)C1 (centres undefined)	-13%	.	.
COc1ccc(Cl)cc1NC(=O)c1cccc(NC(=O)CCC(=O)O)c1	3%	.	-15%
Cc1n[nH]c(C)c1S(=O)(=O)N(CC(=O)Nc1ccc2c(c1)OCCO2)c1ccc(C(C)C)cc1	?	1	-22%
CCOc1cc(C(=O)NC(C)c2ccncc2)cc(OCC)c1OCC (centres undefined)	16%	-6	-14%
CCN(CC)S(=O)(=O)c1cccc(C(=O)N/N=C/c2ccccc2OCC(=O)O)c1	-10%	.	.
Cc1ccc(C2/C(=C(\O)c3cnn(-c4ccccc4)c3C)C(=O)C(=O)N2CCN(C)C)o1 (centres undefined)	2%	9	-20%
COc1ccc(C(=O)NCCC2=CCCCC2)cc1OC	-10%	13	-18%
COC(=O)c1[nH]c2ccc(F)cc2c1NC(=O)CCN1CCN(Cc2ccc3c(c2)OCO3)CC1	?	19	?
CCOCC(=O)Nc1nnc(C2CCCCC2)s1	19µM*	-1	-25%
CCOc1cc2[nH]c(=S)n(CCC(=O)NCc3ccc(OC)cc3)c(=O)c2cc1OCC	0%	3	-20%
CCOCCn1c(SCCc2ccccc2)nc2c1c(=O)[nH]c(=O)n2C	?	5	-11%
c1cncc(-c2nnc(SCc3cccc4ccccc34)o2)c1	-3%	-1	25µM*
O=S(=O)(c1ccccc1)c1nc(-c2ccccc2)oc1N1CCOCC1	3.5µM*	.	.
COc1cc2c(cc1OC)/C(=C/C(=O)N1CCOCC1)NC(C)(C)C2	?	1	?
Cc1cccc(CC(=O)Nc2cc(=O)n(C)c(=O)n2C)c1	?	-3	-1%
C=C1CCC(=O)C(C)CCC2C1CC2(C)C (centres undefined)	-6%	.	-11%
Cc1cc(OCC(=O)Nc2ccc(F)c(F)c2)nc(C(C)C)n1	25µM*	6	-12%
Cc1c(NC(=O)Nc2ccc(Cl)c(C(F)(F)F)c2)c(=O)n(-c2ccccc2)n1C	.	1	.
SMILES	ALDH1A1 inh	IMPase cell inh	HPGD block
CCOc1nc2cccc(C(=O)OC(C)OC(=O)OC3CCCCC3)c2n1Cc1ccc(-c2ccccc2-c2nn[nH]n2)cc1 (centres undefined)	0%	.	?
O=C(c1ccc([N+](=O)[O-])cc1[N+](=O)[O-])N1CCCC1	-2%	.	.
Cc1cnc(CN(C)Cc2c(C(=O)N3CCc4ccccc4C3)nc3ccc(Cl)cn23)[nH]1	18µM*	.	.
Cc1cccc(C(=O)Nc2ccccc2C(=O)OCc2c(C)noc2C)c1	?	9	-26%
CC1CCCCC1NC(=O)CCCn1c(=S)[nH]c2ccccc2c1=O (centres undefined)	2%	.	.
Cc1ccc(N/C=C2\C(=O)C3(C)CCC2C3(C)C)cc1C (centres undefined)	14µM*	.	.
Cc1cccc(-n2c(C)nc3sccc3c2=O)c1	1%	5	-10%
O=C(NNC(=O)c1ccc(-c2ccccc2)cc1)c1ccccc1	2%	-12	.
COc1cccc(C2CC(=O)Nc3cc(OC)c(OC)c(OC)c32)c1OC(C)C (centres undefined)	.	-2	.
